Among all 52,000 compounds or so, about 4,300 (8.3%) were called active. This excerpt belongs to a sample that is enriched for actives. Values without a mark were called inactive. No stated cut-off is given here; in the data, active means survival mostly below about 52% (no sharp cut-off); inactive means mostly above about 56%.
system: DeltatarO mutant; experiment: S. aureus survival, RN4220 and DeltatarO strains – OD600, teichoic acid synthesis inhibitors, primary screen (AID 463173); settings: S. aureus RN4220 wild type/DeltatarO growth, OD600, 18 h, hits give low values, screened at 18.75 µg/mL (by protocol)

Compound	survival
CCCS(=O)(=O)c1ncc(Cl)c(C(=O)Nc2scc(-c3ccccc3)c2C(=O)OCC)n1	25% (active)
Cc1oc2c(C)c3oc(=O)c(CCC(=O)N4CCCCC4)c(C)c3cc2c1C	89%
CCOc1ccccc1NC(=O)CSc1nnc(CC)c(CC)n1	73%
COc1ccc(N=C2SCC(=O)N2C)cc1	76%
Cc1ccccc1CN1CCc2nc(N3CCN(c4ncccn4)CC3)ncc2C1	88%
CCCCCNC(=O)c1ccc2c(c1)ncn2-c1cccc(C)c1	0% (active)
CCC(Cn1nnc2ccccc2c1=O)NC(=O)Nc1cc(OC)cc(OC)c1 (configuration not stated)	88%
Cc1cc(=O)n(Cc2ccc(F)cc2Cl)c2c1c(C)nn2-c1ccccc1	96%
CC1CCN(S(=O)(=O)c2ccc3c(ccc(=O)n3CC(=O)NCc3ccc(Cl)cc3)c2)CC1	75%
CCCC(O)c1nc2ccccc2n1Cc1ccccc1OC (configuration not stated)	105%
COc1ccc(NC(=O)CCSc2nc(-c3ccco3)cc(C(F)(F)F)n2)cc1	57%
Cc1ccc(C)c(NC(=O)c2ccc(=O)n(Cc3ccc(F)cc3)c2)c1	94%
COc1cccc(C2=C(C(C)=O)Sc3nnc(C4CCCCC4)n3N2C(C)=O)c1	81%
COc1ccc(CNc2oc(-c3ccc(COc4ccccc4C)o3)nc2C#N)cc1	50%
Cc1cc(C)n(-c2nc3ccccc3nc2Nc2ccc(Cl)c(C(=O)OC(C)C)c2)n1	99%
CCSc1nc2n(n1)C(c1ccc(Cl)cc1Cl)C(C(=O)Nc1ccccc1C)=C(C)N2 (configuration not stated)	67%
CCN(CC)S(=O)(=O)c1ccc(-c2nnc(SCC(=O)Nc3nc4ccccc4s3)o2)cc1	66%
Cc1ccc2c(c1)-c1onc(C(=O)N3CCN(c4ccc(Cl)cc4)CC3)c1CO2	63%
Cc1ccccc1N(C)S(=O)(=O)c1nnc(NC(=O)c2ccccc2F)s1	27% (active)

Compound	survival
Cc1ccc(Cn2c(C(=O)Nc3ccc(Cl)cc3)cc3sccc32)cc1	112%
CCN1CCN(c2cc(C)c3cc(NC(=O)/C=C/c4cccc(OC)c4OC)ccc3n2)CC1	43% (active)
Cc1ccc2[nH]c(=O)c3cc(C(=O)NCCCN4CCC(C)CC4)sc3c2c1	85%
COc1ccc(Cl)cc1NC(=O)c1c(NCc2sccc2C)sc2c1CCCC2	71%
CN1C(C(=O)c2ccccc2)=C(NC(=O)c2ccccc2Br)c2ccccc2S1(=O)=O	63%
Cc1nc2ccn(Cc3cccnc3)c(=O)c2cc1C(=O)NCc1ccc(Cl)cc1	69%
CCCCc1nn2c(=O)cc(COC(=O)c3ccc(NC(=O)C(CC)CC)cc3)nc2s1	94%
CCc1ccc(C2C(C(=O)Nc3ccccc3)=C(C)Nc3c(C(=O)Nc4ccc(C)cc4)cnn32)cc1 (configuration not stated)	17% (active)
Cc1ccc(NC(=O)Cn2c(-c3cncs3)nc3ccccc32)c(Br)c1	63%
CCC(=O)N1CCc2cc(S(=O)(=O)NC(CC(C)C)C(=O)NCc3ccc(F)cc3)ccc21 (configuration not stated)	80%
CC1C(=O)CC(c2ccco2)NC1c1ccco1 (configuration not stated)	56%
CCOC(=O)c1[nH]c(C)c(CCC(=O)Nc2cc(Cl)ccc2C)c1C	73%
O=C(COc1ccccc1[N+](=O)[O-])Nc1cccc(-c2nc3ccccc3s2)c1	65%
CC(=O)Nc1ccc(-c2nnc(SCC(=O)c3ccc([N+](=O)[O-])cc3)o2)cc1	66%
O=C(Cn1cnc2onc(-c3ccc(F)cc3)c2c1=O)N1CCN(c2ccccc2F)CC1	76%
COc1ccc(-c2noc(-c3nnn(-c4ccc(C(C)C)cc4)c3C)n2)cc1OC	67%
O=C(/C=C/c1ccc(F)cc1)Nc1nc2n(n1)C(c1ccc(Cl)cc1)C=C(c1ccccc1)N2 (configuration not stated)	33% (active)
Cc1ccc(OCCSc2nc3ccccc3n2CC(=O)N2CCCCC2)c(C)c1	51%
CCNC(=S)N1CCC(C(=O)c2ccc3c(c2)OCCO3)CC1	58% (active)

Compound	survival
CCOc1ccc(NC(=O)CCC(=O)N2CCSc3ccccc32)cc1	75%
CCCCOc1ccc(Cn2c(=O)sc3ccccc32)cc1	-1% (active)
CCc1nn2c(=O)cc(COC(=O)Cc3ccccc3)nc2s1	72%
COc1ccc(Cl)cc1NC(=O)CN(c1cccc(C)c1C)S(=O)(=O)c1ccccc1	72%
COc1ccc(CNC(=O)CCc2c(C)nc3c(c(C)nn3-c3ccccc3)c2C)cc1	78%
COc1ccc(OCC(=O)NC2CC(=O)N(c3cccc(OC)c3)C2)cc1 (configuration not stated)	0% (active)
COc1ccc(CNC(=O)c2ccc3nc(-c4ccc(F)cc4)c(-c4ccc(F)cc4)nc3c2)cc1	78%
COc1cccc(NC2=CC(c3ccc(C(C)C)cc3)N(c3cccc(OC)c3)C2=O)c1 (configuration not stated)	73%
CC(C)N(C)NC(=S)Nc1ccccc1	77%
CN1CCN(c2ncc3c(n2)CCN(Cc2ccccc2Cl)C3)CC1	79%
COCCNC(=O)c1cc2ccccc2o1	104%
CC(NC(=O)c1ccc(Cn2c(=O)c3cccn3c3cccnc32)cc1)c1ccccc1 (configuration not stated)	101%
Cc1ccc(C2=Nc3ccccc3N(CC(=O)Nc3cccc(F)c3)C(=O)C2)cc1C	79%
CCC1Oc2ccccc2N(CC(=O)NCc2cc(OC)ccc2OC)C1=O (configuration not stated)	85%
Clc1ccccc1CNc1nc2ccccc2c2nc(-c3ccccc3)nn12	108%
O=C(NC1CCCC1)c1c[nH]c2ccc(S(=O)(=O)Nc3cccc(C(F)(F)F)c3)cc2c1=O	16% (active)
COC(=O)c1cc2oc(C)cc2n1Cc1cc(C)ccc1C	-9% (active)
Cc1ccc(Cl)cc1NC(=O)Cn1nnc2sc3c(c2c1=O)CCC(C(C)(C)C)C3 (configuration not stated)	58%
CCC(Nc1ccc(-c2nc(-c3ccccn3)no2)cc1[N+](=O)[O-])c1ccccc1 (configuration not stated)	41% (active)
